The campaign covered roughly 340,000 compounds. About 3,400 (1%) were called active.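 The calls were made as follows: active = inhibition above the mean over all tested compounds plus 3 SD (cut at about 4.2% in these data); inactive = the rest.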 The entries come from a sample that favours actives as a whole.
Target: Nuclear receptor subfamily 0 group B member 1 (Homo sapiens) (UniProt P51843)
Test: relief of DAX1 transcriptional repression – cell-based, HEK293, Gal4-DAX1, luciferase luminescence, primary screen (AID 504766);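 also: 0% = DAX1-transfected cells with DMSO and 100% = empty-vector control cells with DMSO; inhibition shows as a rise in luminescence from relieved DAX1 repression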
Conditions: HEK293 Gal4-DAX1 luciferase reporter, at 6.75 µM, stronger effect = higher value

Nuclear receptor subfamily 0 group B member 1 (Homo sapiens), sequence (P51843 207-470 limits assumed): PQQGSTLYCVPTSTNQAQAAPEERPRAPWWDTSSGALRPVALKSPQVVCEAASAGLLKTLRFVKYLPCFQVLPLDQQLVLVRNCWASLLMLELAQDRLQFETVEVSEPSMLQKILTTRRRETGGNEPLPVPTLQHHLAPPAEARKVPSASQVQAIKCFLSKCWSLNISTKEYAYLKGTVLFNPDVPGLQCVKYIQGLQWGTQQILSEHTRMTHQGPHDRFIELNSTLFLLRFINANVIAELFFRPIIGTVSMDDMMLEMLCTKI

Row | SMILES | inhibition
1 | Cc1snc(SCc2c(F)cccc2Cl)c1C#N | -1.64% (inactive)
2 | N#CCCN1CCN(S(=O)(=O)c2ccc(S(=O)(=O)N3CCCC3)cc2)CC1 | 2.37% (inactive)
3 | CC1=C(C(=O)N2CCOCC2)CC(CC(=O)NCc2ccco2)C(=O)N1Cc1ccc(F)cc1 (stereo not given) | 1.82% (inactive)
4 | Clc1ccccc1-c1cc(COc2ccc3ccccc3c2)no1 | 4.61% (active)
5 | O=S1(=O)CCN(Cc2ccccc2Cl)CC1 | 0.98% (inactive)
6 | CCN(CC)C(=O)C(=O)Nc1cccc(Br)c1 | 1.59% (inactive)
7 | COc1ccc(C(=O)OCC(=O)c2cc(C)n(CC3CCCO3)c2C)cc1[N+](=O)[O-] (stereo not given) | 0.28% (inactive)
8 | Cc1[nH]n(-c2ccccc2)c(=O)c1CCOC(=O)c1ccc(C(F)(F)F)cc1 | 5.49% (active)
9 | C[C@H](CO)N1C[C@H](C)[C@@H](CN(C)S(=O)(=O)c2ccc(Oc3ccccc3)cc2)OCc2cn(nn2)CCCC1=O | 0.27% (inactive)
10 | COc1ccc(C(=O)Nc2cccc(NC(=O)c3ccc(OC)cc3OC)n2)c(OC)c1 | -0.74% (inactive)
11 | CCC(=O)Nc1ccc2nn(-c3ccc(F)cc3)nc2c1 | 1.93% (inactive)
12 | CN(Cc1ccccc1)C(=O)c1ccc(COc2ccccc2)cc1 | 0.19% (inactive)
13 | COc1cccc(-c2nn(C)c3sc(C(=O)N4CCN(c5ccccc5)CC4)cc23)c1 | -1.01% (inactive)
14 | CC(C)CCC(=O)Nc1cc(S(=O)(=O)N2CCOCC2)ccc1N1CCCC1 | -0.01% (inactive)
15 | CN(C)c1ccc(-c2nnc(-c3cccnc3)o2)cc1 | 2.53% (inactive)
16 | Cc1nnc(SC(C)C(=O)c2c[nH]c3ccccc23)n1C1CC1 (stereo not given) | 0.71% (inactive)
17 | CC(C)N=C1CCCC1C(=S)SSC(=S)C1CCCC1=NC(C)C (stereo not given) | -3.43% (inactive)
18 | COCCNc1ccc(-c2n[nH]c(=O)c3ccccc23)cc1[N+](=O)[O-] | -1.07% (inactive)
19 | COc1ccc([C@H]2N[C@]3(CCCN(Cc4ccco4)C3=O)[C@H]3C(=O)N(C)C(=O)[C@@H]23)cc1 | 0.93% (inactive)
20 | Cn1nc(-c2ccccc2)c2cc([N+](=O)[O-])ccc21 | 0.55% (inactive)

Row | SMILES | inhibition
21 | CC(C)=NN1C(=O)c2ccccc2NC1(C)C | 5.58% (active)
22 | CC1=C(C(=O)N(C)C)CC(CC(=O)NCCN2CCOCC2)C(=O)N1Cc1ccccc1 (stereo not given) | 0.86% (inactive)
23 | Fc1cccc(Cc2noc(CN3CCN(c4cnccn4)CC3)n2)c1 | -1.08% (inactive)
24 | N/C(=N\OS(=O)(=O)c1cccc([N+](=O)[O-])c1)c1ccncc1 | 4.92% (active)
25 | O=C(Nc1ccc2ccccc2c1)/C(=C\c1ccc2c(c1)OCO2)NC(=O)c1ccco1 | -1.35% (inactive)
26 | O=C(CC12CC3CC(CC(C3)C1)C2)NCc1ccco1 | -0.86% (inactive)
27 | CSc1ncnc2c1ncn2CCCNCC1CCCCC1 | -0.19% (inactive)
28 | O=[N+]([O-])c1ccc2c(c1)C(O)n1nc(-c3ccccc3)nc1S2 (stereo not given) | 6.7% (active)
29 | O=S1(=O)CCN(Cc2ccccc2)CC1 | -0.64% (inactive)
30 | Nc1ccc2nn(-c3ccc(Cl)cc3)nc2c1 | 5.29% (active)
31 | COc1ccc(NC(=O)N(C)C[C@@H]2OCc3cn(nn3)CCCC(=O)N([C@H](C)CO)C[C@H]2C)c(OC)c1 | -0.22% (inactive)
32 | Oc1ccccc1-c1cc(-c2ccc(Cl)cc2)n[nH]1 | 3.28% (inactive)
33 | O=C(c1cccs1)N1C[C@H](n2cc(C3CC3)nn2)[C@@H](O)C[C@@H]1c1ccccc1 | 1.63% (inactive)
34 | CNC(=O)c1ccc(CN(C)C(=O)c2cc(C3CC3)nc3c2cnn3C(C)C)cc1 | 0.25% (inactive)
35 | N#Cc1ccsc1NC(=O)CN1CCN(S(=O)(=O)c2cc(Cl)ccc2Cl)CC1 | -0.1% (inactive)
36 | CCN(C(=O)Nc1cccc2ccccc12)c1ccccc1 | 0.32% (inactive)
37 | O=C(Nc1ccc(C2CC2(Cl)Cl)cc1)c1cccc([N+](=O)[O-])c1 (stereo not given) | 4.49% (active)
38 | O=C(N=C1SC2CS(=O)(=O)CC2N1Cc1ccccc1)c1ccccc1 (stereo not given) | 4.11% (inactive)
39 | O=C(NCCN1CCOCC1)C1CCN(S(=O)(=O)c2ccccc2)CC1 | 4.19% (inactive)
40 | Clc1ccc(-c2cc(COc3ccccc3)no2)cc1Cl | 0.18% (inactive)

Row | SMILES | inhibition
41 | Cc1ccc(Cc2c(-c3ccc(C)cc3)nc3c4ccccc4ccn23)cc1 | 0.53% (inactive)
42 | O=C(CN1CCN(S(=O)(=O)c2cc(Cl)ccc2Cl)CC1)c1ccc(O)c(O)c1 | 0.26% (inactive)
43 | Cc1ccc(S(=O)(=O)NCCSc2ccccc2)cc1[N+](=O)[O-] | -0.31% (inactive)
44 | N#C/C=C1\Sc2ccccc2C(=O)N1CC(=O)N1CCN(S(=O)(=O)c2ccccc2)CC1 | 4.84% (active)
45 | CCN(CC(=O)Nc1ccc(NC(C)=O)cc1)C(=O)C1CC(=O)N(c2ccc3c(c2)OCCO3)C1 (stereo not given) | 0.46% (inactive)
46 | CCN(CC)S(=O)(=O)N1CCC(C(=O)NC(C)CCc2ccccc2)CC1 (stereo not given) | 0.09% (inactive)
47 | COc1ccc(OC)c(/C=C/C(=O)c2ccc3c(c2)OCO3)c1 | 5.49% (active)
48 | Cc1ccc(-c2ccc(CN3C(C(C)C)C(=O)N(Cc4cn(CCC5OCCCO5)nn4)CCS3(=O)=O)cc2)cc1 (stereo not given) | -0.79% (inactive)
49 | O=C(COC(=O)c1ccc(F)cc1)NCCCc1ccccc1 | 1.34% (inactive)
50 | COc1ccc(/C=C2\N=C3CCCN3C2=O)cc1 | 4.84% (active)
51 | COc1cccc(OC)c1C(=O)NC(=S)Nc1ccc(N2CCOCC2)c(Cl)c1 | 0.83% (inactive)
52 | CC(C)(C)NC(=O)C(=O)NN=C1CCCCCCC1 | 6.84% (active)
53 | CC1CN(C(=O)c2cccc(NS(=O)(=O)c3ccc(Br)cc3)c2)CC(C)O1 (stereo not given) | 0.52% (inactive)
54 | CC(C)CCOc1ccc(C(=O)Nc2cc(S(=O)(=O)N3CCOCC3)ccc2N2CCOCC2)cc1 | 1.57% (inactive)
55 | O=C(C1CCC1)N1CCN(c2ccccc2)CC1 | 0.59% (inactive)
56 | C/C(=N\NC(=S)NC1CCCCC1)c1ccc(C)o1 | 0.98% (inactive)
57 | CC1(C)NC(=O)N(CC(=O)Nc2ccc(-c3ccccc3)cc2)C1=O | 1.36% (inactive)
58 | CC1CCCCC1NC(=O)Cn1c(=O)cnc2ccccc21 (stereo not given) | -1.16% (inactive)
59 | CCCCCCOC(=O)NCC(O)c1ccccc1 (stereo not given) | 4.4% (active)
60 | Cc1cc(-c2nc(C)c(-c3nnc(SCC(=O)Nc4ccccc4)n3C)s2)no1 | -0.43% (inactive)

— PubChem BioAssay AID504766 (The Scripps Research Institute Molecular Screening Center, 2011)
